In the library only some 11% were active in any assay of this set; here they are far more common.
Pf growth 96h – inhibits malaria parasite growth, 96 h | P. falciparum luciferase reporter growth, 96 h | Potency, µM (top dose mostly 28.7 µM), for inactives: top-dose activity change, negative = inhibition, hits mostly inhibitors | 6.9% of 320,000 active
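Two parasite generations (96 h, 37 C, 5% CO2) of compound exposure in infected erythrocytes (0.05% parasitemia, 2% hematocrit). Luciferase-reporter P. falciparum; decreased luminescence indicates inhibited growth, aimed at apicoplast-acting delayed death.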
HCV inhibitor – blocks hepatitis C virus | Potency, µM (series often up to 41.8 µM), inactives show top-dose activity change, negative = inhibition, most hits filed as inhibitors | AID 651820 | 3.4% of 340,000 active | Huh7.5.1 HCVcc-Cre infection, luciferase reporter, 44 h
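1,000 cells/well; 4 h culture; + compound; + HCVcc-Cre (~0.5 moi); 44 h; luciferase substrate, RT 15 min; read 15 sec.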
Pf growth 48h – P. falciparum growth inhibition at 48 hours (one generation) | P. falciparum luciferase growth in erythrocytes, 48 h | Potency, µM (series often up to 28.7 µM), for the others: at the highest dose activity change, negative = inhibition, hits mostly inhibitors | 5.9% of 310,000 active | AID 504832
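Cell-based growth assay: transgenic P. falciparum expressing firefly luciferase, cultured in red cells within RPMI 1640 containing 0.5% w/v Albumax, 24 mM bicarbonate and gentamycin. A drop in luciferase activity indicates inhibition.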
AMA1-RON2 inh – disrupts binding of P. falciparum AMA1 to RON2; AlphaScreen AMA1-biotinylated RON2 peptide binding; Potency, µM (doses to about 58.2 µM), for the others: at the top dose activity change, negative = inhibition, actives largely listed as inhibitors; 0.2% of 360,000 active; AID 720542;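 note: 0% = vehicle wells and -100% = peptide control; nearly all actives have a fitted effect of over 45% in size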
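AMA1 (3D7) with his tag at 25 nM final met compounds first, then biotinylated RON2 peptide at 25 nM; detection used donor plus acceptor beads, 10 µg/mL apiece, read by AlphaScreen after 30 min at room temperature.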
* marks the source's active call; other numbers are inactive results; ? = inconclusive; · = no result shown; [ ] = dose if it differs, or a comment. Calls come from the whole dose curve; as a rule, active = well fitted curve in the direction sought with a large enough effect; inconclusive = small, poorly fitted or top-dose-only effect, or another doubt; inactive = no such curve, though single readings can be large; an effect the other way counts as inactive or inconclusive. Unless noted, % is set by controls: 0 for no effect and ±100 for the full control effect; potency is the fitted concentration of half-maximal effect.

SMILES	Pf growth 96h	HCV inhibitor	Pf growth 48h	AMA1-RON2 inh
CCC(C(=O)NC1CCCC1)n1c(-c2cc3ccccc3[nH]2)nc2ccccc21 (stereo not given)	·	·	·	69.9%
CCc1ccc(OCC(=O)O/N=C(\N)Cc2ccc([N+](=O)[O-])cc2)cc1	-0.4%	-1.2%	15.0%	10.3%
CC1CCCCC1NS(=O)(=O)c1ccc(S(=O)(=O)NCc2ccncc2)cc1 (stereo not given)	?	?	14.7µM*	-5.4%
CN(C)/C=C1\C(=O)N(C)N=C1C(F)(F)F	-4.8%	7.7%	-8.7%	-13.6%
Cc1ccc(/C=C/C(=O)NCCc2cccc(Cl)c2)o1	-1.0%	-11.1%	-26.7%	-5.5%
C[C@@H](CN1C2=NC[C@H](Cc3ccc(O)cc3)N2C[C@H]1Cc1ccc(O)cc1)NC(=O)CCC1CCCCC1	1.65µM*	6.2%	7.38µM*	-15.1%
Cc1ccc(C(C)n2cc(C(=O)NCc3ccccn3)nn2)cc1 (stereo not given)	28.2%	6.3%	13.3%	114.4%
COC(=O)CCCCC(=O)C1C(=O)CC(C)(C)C(C(=O)OC)C1=O (stereo not given)	·	2.6%	-11.2%	-1.1%
Cc1c(CC(=O)N2C[C@H]3C[C@@H](C2)c2cccc(=O)n2C3)c(=O)oc2cc(O)c(Cl)cc12	67.7%	7.9%	20.2%	4.1%
CC(Sc1nc2ccccc2n1C)C(=O)NC(c1ccccc1)c1ccccc1 (stereo not given)	5.86µM*	-18.7%	9.28µM*	-4.8%
COc1ccc2[nH]cc(CCNC(=O)CCC3CCCCC3)c2c1	?	-29.8%	-6.8%	-12.1%
Nc1cc(C(=O)O)ccc1N1CCCCC1	-22.0%	10.9%	-9.9%	-9.8%
CCOC(=O)N1CCN(C(=O)C[C@@H]2C[C@@]3(C(=O)OC)CC(C)(C)CC=C3N(Cc3cccc4ccccc34)C2=O)CC1	·	·	·	-17.7%
Cc1cc(C)n2nc(-c3sccc3-n3c(C)ccc3C)cc2n1	?	8.91µM*	?	-1.3%
CCCCN=c1scc(-c2ccc3c(c2)NC(=O)CO3)n1N=C1CCCC1	9.28µM*	7.94µM*	·	-15.1%
COCCNc1nc(CSc2ccccc2)nc2sc(C)c(C)c12	?	25.1µM*	?	-3.6%[2.32 µM]
CSc1ccc(NC(=O)NCCCN2CCN(c3ccccc3F)CC2)cc1	45.3%	-33.5%	?	-10.2%
O=C(NCCCN1CCCCC1)c1ccc2c(c1)NC(=O)c1ccccc1S2	?	10µM*	?	-9.9%
NC(N)=Nc1nc2ccc(Cl)cc2c(=O)[nH]1	26.3%	-14.9%	-2.9%	5.9%
CCCCC1=CC2=C(c3ccco3)C(=O)C(C)(OC(=O)c3ccc(OC)cc3)C(=O)C2=CN1CCN1CCOCC1 (stereo not given)	10.4µM*	-12.4%	?	-22.5%
CO/N=C1\CN(c2nc3c(cc2F)c(=O)c(C(=O)O)cn3C2CC2)CC1CN (stereo not given)	1.69µM*	·	1.9µM*	·
N#CCCn1cc(C(N)=O)c(-c2ccc3ccccc3c2)n1	?	13.2%	?	-9.7%
Cc1nc(Cl)c2c(n1)NC1=C(O2)C(=O)CCC1	2.2%	10.4%	18.7%	8.3%
Cc1ccc(NC(=O)CCn2ccc([N+](=O)[O-])n2)nc1	27.1%	9.9%	-9.6%	-18.3%
COc1ccc(NC(=O)CSc2ncc(-c3ccc(F)cc3)n2Cc2ccco2)cc1	11.7µM*	?	14.7µM*	?
SMILES	Pf growth 96h	HCV inhibitor	Pf growth 48h	AMA1-RON2 inh
COc1ccc(-c2ccc(OC)c([C@H]3[C@@H]4C=CCC[C@@]4(C)C(=O)N3Cc3ccccc3)c2)cc1OC	11.7µM*	-11.9%[8.37 µM]	8.28µM*	?
O=C(O)CCCC(=O)Nc1cc([N+](=O)[O-])ccc1O	13.1µM*	8.6%	3.1%	-2.6%
COc1ccc(OCCN2CCC(C(=O)NC(c3ccsc3)c3ccccc3C)CC2)cc1 (stereo not given)	·	·	·	-7.6%
COc1cc(/C=N\NC(=O)c2ccc(-c3ccccc3)cc2)ccc1OCC(N)=O	-6.4%	?	-7.0%	-5.4%
Cc1noc(C)c1COc1ccccc1C(=O)N1CCN(S(=O)(=O)c2cccc(Cl)c2)CC1	-25.1%	-3.9%	?	8.5%
O=C(C1=NOC(CNc2ncc(C(F)(F)F)cc2Cl)C1)N1CCOCC1 (stereo not given)	5.6%	-27.7%	35.6%	4.9%
Cc1sc(NC(=O)C2CC=CCC2C(=O)O)c(C(=O)OC(C)C)c1C (stereo not given)	·	-5.2%	20.5%	0.0%
O=C(OCC(=O)N1CCCC1=O)c1ccc(O)cc1O	9.5%	13.9%	3.6%	-2.6%
CCCCC1SC(N)=NC1=O (stereo not given)	·	7.5%	·	10.0%
CN(Cc1ccco1)Cc1ccc(O)c2ncccc12	10.4µM*	·	?	·
O=C(CN1CC(=O)Nc2ccccc21)NCCc1ccc(Cl)cc1Cl	?	-25.6%	-27.6%	0.0%
Cc1nn(C)c(C)c1NC(=O)CN1CCC(O)(c2ccc3c(c2)OCO3)CC1	10.4µM*	-2.3%	11.5%	12.5%
CC(C)CNC(=O)c1ccc(NC(=O)c2cccs2)cc1	11.0%	-16.6%	46.2%	-6.2%
Cc1cc(C)cc(OCC(=O)NN2Cc3ccccc3C2=N)c1	6.57µM*	19.9%	·	-5.4%
COc1cc2ccccc2cc1C(=O)Nc1ccc(C)cn1	230.2%	?	98.4%	-11.2%
Cn1cc(/C=C/c2cc[n+](C)cc2)c2cc(F)ccc21	0.131µM*	0.562µM*	0.262µM*	6.2%
O=C(CSC1=NNC(c2ccccn2)S1)Nc1ccccc1 (stereo not given)	?	14.1µM*	?	-82.3%
N#CCC(=O)N1CCN(C=O)CC1	42.6%	6.4%	3.1%	10.1%
CCOc1ccc(NC2=CC(=O)CC(c3ccco3)C2)cc1 (stereo not given)	19.0%	2.1%	?	-4.3%
CC[C@@H]1[C@H]2CCCC(=O)N3CC[C@@H](C[C@@H]1OC(=O)Nc1ccccc1)[C@@H]23	2.33µM*	?	?	4.4%
O=C(Nc1ccccn1)c1ccco1	80.5%	7.7%	102.6%	0.0%
CC1(C)CC(=O)C2=C(C1)Oc1ncn(CCCn3ccnc3)c(=N)c1C2c1ccccc1 (stereo not given)	?	?	?	-22.6%
CCN1C(=O)[C@H]2[C@H]3CN=C(SCc4ccc(C)cc4)N3[C@@](Cc3ccccc3)(C(=O)OC)[C@H]2C1=O	·	0.316µM*	·	-5.1%
Cc1ccc(Cl)cc1N1CCN(C(=O)CCS(=O)(=O)c2ccc3c(c2)NC(=O)CO3)CC1	20.3%	11.2µM*	-14.5%	-5.8%
O=C1NCCN(Cc2cccc(Oc3ccccc3)c2)C1CC(=O)N1CCCO1 (stereo not given)	5.22µM*	-16.1%	15.4%	7.0%
COc1ccccc1C(=O)Nc1ccnn1C1CCN(C2CCCCC2)CC1	·	·	·	0.0%
CCOc1ccc(S(=O)(=O)NCCC(=O)NCCOc2ccccc2OC)cc1	-12.8%	?	-20.6%	6.7%
CCCCCCn1c(COc2ccccc2F)nnc1SCC(=O)c1c(N)n(C)c(=O)n(C)c1=O	?	14.3%	?	·
